Compound activity from PubChem.
In the library only some 7.1% were active in any assay of this set; here they are far more common.
SW480 rereplic: A quantitative high throughput screen for small molecules that induce DNA re-replication in SW480 colon adenocarcinoma cells. SW480 DNA re-replication, Hoechst DNA content imaging, 48 h. Potency, µM (doses to about 46.1 µM), for the others: top-dose re-replication activation, usual class: activators. actives 1.8% (n = 340,000); note: % of control where 0% means no effect; nearly all actives have a fitted effect of over 55% in size
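Compounds, transferred as 23 nL by pin tool, were incubated with cells for 48 hr; DNA content per nucleus was then quantified by Hoechst staining and fluorescence plate imaging.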
AT treatment: qHTS Assay for Identifying a Potential Treatment of Ataxia-Telangiectasia; F2112 A-T fibroblasts, KAP-1 phosphorylation AlphaLISA; neocarzinostatin DNA damage 30 min before lysis; Potency, µM (doses to about 57.5 µM), for the others: at the highest dose activation, most hits filed as activators; actives 0.19% (n = 320,000); note: % of control where 0% means no effect; nearly all actives have a fitted effect of over 45% in size
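hTERT-immortalized A-T patient fibroblasts (F2112), 500 cells/well in OPTI-MEM, 1% FBS, got compounds for 60 min, then NCS for 30 min at 37C. Lysates were then assayed for phospho-KAP-1 by AlphaLISA (anti-pKAP1 donor, anti-KAP1 acceptor beads), 6 hr at 25C.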
p53 reactivation: qHTS assay for re-activators of p53 using a Luc reporter | H1299 p53-A138V BP100-luciferase reporter, luminescence, 24 h | Potency, µM (highest dose often 92.2 µM), for the others: at the highest dose activity change, positive = activation, actives largely listed as activators | actives 0.063% (n = 320,000) | AID 504706, 2011; note: % of control where 0% means no effect; nearly all actives have a fitted effect of over 45% in size
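H1299 (p53-null), stable ts p53-A138V + BP100-Luc; 1000 cells/well, Opti-MEM/10% FBS; cpd 4 pt, 1:5; 24 h, 37 deg C, 5% CO2; detection reagent 10 min RT; luminescence.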
MCF10A rereplic: A quantitative high throughput screen for small molecules that induce DNA re-replication in MCF 10a normal breast cells. MCF 10A DNA re-replication, Hoechst nuclear intensity, 48 h. Potency, µM (series often up to 46.1 µM), inactives show at the top dose activity, positive = re-replication, hits mostly activators. actives 2.9% (n = 350,000). AID 624296, 2012; note: % of control where 0% means no effect; nearly all actives have a fitted effect of over 50% in size
ELG1 genotox: qHTS screen for small molecules that induce genotoxicity in human embryonic kidney (HEK293T) cells expressing luciferase-tagged ELG1; HEK293T ELG1-luciferase reporter, luminescence, 16 h; Potency, µM (titrated, usually from 46 µM), for inactives: top-dose activity change, positive = activation, usual class: activators; actives 1.3% (n = 330,000); note: % of control where 0% means no effect; nearly all actives have a fitted effect of over 60% in size
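Luminescence read-out: rising ELG1-luciferase signal, reflecting elevated ELG1 protein under genetic stress, flags genotoxic compounds. Cells were treated for 16 hr at 37 °C before ONE-Glo detection.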
ELG1 DNA repair: qHTS screen for small molecules that inhibit ELG1-dependent DNA repair in human embryonic kidney (HEK293T) cells expressing luciferase-tagged ELG1 | Potency, µM (titrated, usually from 46.1 µM), inactives show at the top dose activity change, negative = inhibition, hits mostly inhibitors | actives 2.3% (n = 330,000) | HEK293T ELG1-luciferase reporter, luminescence, 16 h; DNA damage induced by 5-fluorouridine; note: % is set by controls: 0 for no effect and ±100 for the full control effect; nearly all actives have a fitted effect of over 55% in size
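Overnight (16 hr) co-exposure of 2,000 cells/well to 5-fluorouridine and compound at 37 °C preceded detection. Luciferase was quantified via ONE-Glo luminescence; loss of signal denotes inhibition.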
An asterisk follows results filed as active; ? = inconclusive; . = not tested or not shown; [ ] = another dose, or the depositor's remark. Calls come from the whole dose curve; as a rule, active = well fitted curve in the direction sought with a large enough effect; inconclusive = small, poorly fitted or top-dose-only effect, or another doubt; inactive = no such curve, though single readings can be large; an effect the other way counts as inactive or inconclusive. Potency is the fitted concentration of half-maximal effect.

SMILES | SW480 rereplic | AT treatment | p53 reactivation | MCF10A rereplic | ELG1 genotox | ELG1 DNA repair
C#CCOc1ccc2c3c(c(=O)oc2c1)CCCC3 | -4.4% | 2.7% | -0.1% | 6.0% | ? | 27.8%
Nc1ccccc1-c1nc2ccccc2s1 | ? | 13.0% | 4.9% | 16.4µM* | ? | ?
N#Cc1c(SCC(=O)Nc2nc3ccc(Br)cc3s2)sc2c(O)cc(=O)[nH]c12 | 11.6µM* | -4.0% | 12.8% | 14.7% | -0.3% | 20.3%
Cc1ccsc1CN(C(=O)c1ccc([N+](=O)[O-])cc1)C1CCS(=O)(=O)C1 (stereo unspecified) | -10.0% | 15.8% | 7.0% | 5.8% | -1.2% | 5.4%
COc1ccccc1NC(=O)N(CCN1CCOCC1)Cc1cc2cc(C)cc(C)c2[nH]c1=O | 4.0% | 3.9% | -4.0% | 13.2% | -4.9% | ?
COc1cc(/C=C2\SC(N3CCC(C)CC3)=NC2=O)ccc1O | 1.3% | 1.1% | 9.9% | -14.2% | 18.3µM* | ?
COc1ccc(-c2nc3c4ccccc4ccn3c2CN2CCOCC2)cc1OC | -15.8% | -7.0% | 12.0% | ? | ? | ?
COc1ccc2nc(SC(C)C(=O)NC3CCCC3)[nH]c2c1 (stereo unspecified) | -72.2% | 3.8% | 6.4% | -0.3% | -0.2% | 3.4%
C/C(=N\OCC(=O)Nc1ccccc1Br)c1cccs1 | 0.146µM* | 19.2% | 1.9% | ? | 7.5% | -2.9%
CCOC(=O)Nc1ccc2c(CNC(C)c3ccccc3OC)cc(=O)oc2c1 (stereo unspecified) | 24.3% | 11.9% | -11.4% | 18.4µM* | -34.2% | 2.8%
CC1CC1C(=O)N1CCN(S(=O)(=O)c2cccc(F)c2)CC1 (stereo unspecified) | -5.0% | -0.8% | -2.0% | -2.7% | 3.8% | 22.4%
COc1ccc2nc(N3CCCCC3)c(C#N)cc2c1 | ? | 20µM* | ? | 16.4µM* | ? | ?
Cc1cccc(C)c1-n1c(C)cc(/C=N\Nc2ccc([N+](=O)[O-])cn2)c1C | ? | -5.5% | ? | 5.17µM* | -0.9% | 4.0%
O=C(NC1CCCCC1)c1cccc2c1C(=O)c1ccc(-c3ccc(OC(F)(F)F)cc3)cc1S2(=O)=O | -0.2% | 1.9% | 5.0% | 0.92µM* | 6.6% | 0.0%
N#Cc1ccc(-c2nc3cc(Cl)ccc3c(=O)n2O)cc1 | ? | 60.0% | 4.3% | ? | -5.7% | 11.6µM*
COc1ccccc1N(CC(=O)NCCN1CCOCC1)S(=O)(=O)c1ccccc1 | -2.0% | 4.6% | -0.5% | 1.2% | -1.1% | 3.9%
Fc1ccc2c(c1)C1C=CCC1C(c1cc3c(cc1Br)OCO3)N2 (stereo unspecified) | ? | 10.5% | 0.5% | 23.1µM* | -4.2% | 7.0%
O=C(Cc1ccsc1)NCc1ccccc1F | 18.4% | -15.2% | -6.1% | -1.0% | -4.4% | -3.4%
COc1ccc(-c2nc3ccccc3s2)cc1 | -1.1% | 6.2% | -7.1% | -2.4% | 0.517µM* | ?
Cc1cccc(OCCSc2nc(N)cc(N)n2)c1 | 16.4µM* | 11.3% | 7.1% | ? | 8.3% | ?
O=C(NCc1ccccc1)c1cccc2c1C(=O)c1ccc(/C=C/c3ccccc3)cc1S2(=O)=O | 23.1µM* | -1.4% | -0.1% | 18.4µM* | 2.7% | -15.9%
O=C1CCCc2cc3c(cc21)CCCC3 | -6.6% | . | . | -2.2% | . | .
CC(C)N(C(C)C)S(=O)(=O)c1ccc(NC(=O)c2cnccn2)cc1 | 18.0% | 8.3% | . | -0.1% | 0.3% | ?
N#Cc1c(/N=C/c2cccs2)sc2c1CCC2 | -3.2% | -6.3% | 21.1% | 2.2% | 7.08µM* | ?
CCN1CCN(CCCNC(=O)c2ccc(/C=C3/Sc4ccccc4N(Cc4ccccc4F)C3=O)cc2)CC1 | 16.4µM* | -5.3% | 1.2% | 14.6µM* | 2.8% | 7.3%
SMILES | SW480 rereplic | AT treatment | p53 reactivation | MCF10A rereplic | ELG1 genotox | ELG1 DNA repair
COCCNc1oc(-c2ccccc2Cl)nc1S(=O)(=O)c1ccc(C)cc1 | -2.6% | 10.6% | -11.0% | 5.2% | 2.1% | 2.5%
O=C(NCCN1C(=O)S/C(=C\c2ccccc2)C1=O)c1cc(S(=O)(=O)N2CCOCC2)c(Cl)cc1Cl | ? | -0.1% | -8.6% | ? | -2.8% | 14.6µM*
CCCc1cc(=O)n2[nH]c(C)c(-c3ccc(OC)cc3)c2n1 | -3.8% | -1.7% | 5.3% | 1.9% | -0.9% | 13.1%
COC(=O)c1c(C)oc2ccc(N(C(=O)c3ccncc3)S(=O)(=O)c3ccc4ccccc4c3)cc12 | -1.7% | -8.8% | 26.5% | 3.26µM* | 2.1% | -27.0%
CCOC(=O)C1CCCN(S(=O)(=O)CCNC(=O)c2cccc(OC)c2)C1 (stereo unspecified) | -283.5% | 25.0% | -0.4% | ? | -1.7% | ?
Cc1cccc2cc(C#N)c(N3CCC(O)CC3)nc12 | ? | 3.1% | 1.5% | ? | -8.8% | -16.2%
CC(NC(=O)CN1CCN(CC(=O)Nc2ccccc2Cl)CC1)c1ccc(Br)cc1 (stereo unspecified) | -3.0% | -0.2% | -3.8% | -1.9% | -4.9% | -22.5%
O=C(Nc1ccc(Nc2ccccc2)cc1)c1ccc(Br)o1 | 2.5% | -3.4% | 31.6µM* | 20.2% | 12.5% | ?
O=C(O)C1C2CCC(O2)C1C(=O)Nc1ccc(Br)cc1F (stereo unspecified) | -2.7% | . | . | 9.7% | . | .
CCN(CC)c1ccc(/C=C/c2cc(-c3ccccc3)c3ccccc3n2)cc1 | 14.6µM* | 11.2µM* | 0.0% | ? | -1.5% | 11.9%
Oc1ccc(/C=N/Nc2ccnc3cc(Cl)ccc23)c(O)c1 | ? | 4.5% | 6.8% | ? | 11.8% | 23.6%
Cc1cc(C)n(CC(=O)N/N=C/c2ccc([N+](=O)[O-])s2)n1 | 20.6µM* | -0.4% | 7.9% | ? | -15.8% | 14.6µM*
CCN(CC)C(=O)Oc1ccc2c(=O)c(-c3ccc(OC)cc3)c(C)oc2c1 | 1.9% | 4.6% | -4.2% | ? | -10.1% | ?
O=C(CCCN1C(=O)/C(=C/c2cccc(Br)c2)SC1=S)N1CCOCC1 | 4.8% | -13.8% | 3.1% | 19.8% | 0.0% | 9.8%
COc1nc(N)nc(NC(=O)c2cccs2)c1N=O | 5.17µM* | . | . | 20.6µM* | . | .
COc1ccc(C(=O)Nc2cccc(NC(=O)c3cccs3)c2)cc1 | -6.3% | 5.8% | . | 2.4% | 0.3% | 21.9%
O=C(COc1ccc(S(=O)(=O)N2CCOCC2)cc1Cl)NC1CCCCC1 | 2.9% | 10.8% | 6.6% | 2.1% | -6.8% | -8.1%
